Data from PubChem BioAssay (Tox21).
A number with no mark means an inactive call. Results filed as inconclusive are left out. Entries that show only a call come without a potency. Calls of active or inactive are those of the source. Unless noted, calls follow the shape of the dose curve; as a rule, active = well fitted curve in the direction sought with a large enough effect in the repeat runs; inconclusive = weak or mixed curves; inactive = no such curve, though single readings can be large; an effect the other way counts as inactive or inconclusive.

Experiments:
[1] = Human pregnane X receptor (PXR) small molecule agonists, qHTS cell viability counter screen (AID 1346977); also: nearly all actives have a fitted effect of over 50% in size; also: potency is read from the fitted curve at half-maximal effect
How it was run: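 Readout is CellTiter-Fluor fluorescence from PXR-Luc HepG2 cells. Plated cells rested 5hr, then were treated with compounds for 24hr at 37C and 5% CO2, with reagent present during the last hour.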

[2] = Caspase-3/7 induction in HepG2 cells by small molecules, qHTS assay (AID 1346978); also: nearly all actives have a fitted effect of over 15% in size
How it was run: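 Wild-type HepG2 cells, 2,000/well, settled 5 hr at 37 C and 5% CO2, then compound-treated for 17 hr; caspase-3/7 activity read by luminescent Caspase-Glo 3/7 after 30 min at room temperature.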

[3] = Caspase-3/7 induction in CHO-K1 cells by small molecules, qHTS assay (AID 1346980); also: nearly all actives have a fitted effect of over 15% in size
How it was run: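 Wild-type CHO-K1 cells exposed to compounds for 17hr at 37 C, 5% CO2. Caspase-3/7 activity then measured by Caspase-Glo 3/7 luminescence after 30min at room temperature.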

[4] = Caspase-3/7 induction in HepG2 cells by small molecules, qHTS cell viability counter screen (AID 1346981); also: nearly all actives have a fitted effect of over 30% in size; also: potency is read from the fitted curve at half-maximal effect
How it was run: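 In this quantitative HTS counter screen, compounds delivered in DMSO were left on unmodified HepG2 cells for 16 hr at 37 C. Viability was then determined fluorometrically with CellTiter-Fluor, in parallel with caspase-3/7 induction in the same wells.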

[5] = target: Acetylcholinesterase (Homo sapiens) (UniProt P22303); assay: Acetylcholinesterase (AChE) small molecule antagonists: colormetric cell-based qHTS assay (AID 1347395; calls by dose curve; also: nearly all actives have a fitted effect of over 30% in size)
Sequence of Acetylcholinesterase (Homo sapiens) (P22303 whole entry, looked up): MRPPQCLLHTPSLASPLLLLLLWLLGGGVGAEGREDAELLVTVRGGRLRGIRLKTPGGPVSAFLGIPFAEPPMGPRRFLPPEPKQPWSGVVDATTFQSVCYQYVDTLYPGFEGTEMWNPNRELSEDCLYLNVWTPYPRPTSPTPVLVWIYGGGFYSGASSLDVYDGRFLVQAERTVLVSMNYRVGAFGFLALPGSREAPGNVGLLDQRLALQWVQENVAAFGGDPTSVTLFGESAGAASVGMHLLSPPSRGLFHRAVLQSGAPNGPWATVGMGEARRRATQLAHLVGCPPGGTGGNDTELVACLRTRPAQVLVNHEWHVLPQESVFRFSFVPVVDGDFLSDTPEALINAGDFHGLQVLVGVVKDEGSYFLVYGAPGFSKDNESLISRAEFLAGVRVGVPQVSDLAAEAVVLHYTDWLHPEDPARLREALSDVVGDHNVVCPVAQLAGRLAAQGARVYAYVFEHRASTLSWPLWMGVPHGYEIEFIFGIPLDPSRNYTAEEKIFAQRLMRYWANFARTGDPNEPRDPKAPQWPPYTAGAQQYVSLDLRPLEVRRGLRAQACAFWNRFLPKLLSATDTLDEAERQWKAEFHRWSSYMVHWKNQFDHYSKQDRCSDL
How it was run: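 Neuroblastoma line SH-SY5Y supplied the enzyme; cells were preincubated with compound for 30 min at 37 C and 5% CO2. Acetylthiocholine with DTNB was then added for 90 min at 37 C, and thiocholine was measured by colour.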

[6] = target: Acetylcholinesterase (Homo sapiens) (UniProt P22303); assay: Acetylcholinesterase (AChE) small molecule antagonists: enzyme-based qHTS assay (AID 1347397; calls by dose curve; also: nearly all actives have a fitted effect of over 55% in size); details: Potency: AChE enzyme activity inhibition
How it was run: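 In this quantitative HTS, compounds from the Tox21 10K collection were preincubated 30 min at ambient temperature with recombinant human AChE dispensed at 50 mU/mL. Hydrolysis of acetylthiocholine was then followed for 10 min by DTNB colour development.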

[7] = target: Acetylcholinesterase (Homo sapiens) (UniProt P22303); assay: Acetylcholinesterase (AChE) small molecule antagonists: enzyme-based qHTS assay with human liver microsomes (AID 1347399; calls by dose curve; also: nearly all actives have a fitted effect of over 60% in size); details: Potency: qHTS inhibition
How it was run: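 Recombinant human AChE (50 mU/mL in the enzyme mix) and human liver microsomes (0.25 mg/mL final) were preincubated with compound and NADPH (0.25 mg/mL final) for 30 min at 37 C. Acetylthiocholine/DTNB was then added; thiocholine was read colorimetrically after 10 min at room temperature.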

[8] = target: Cytochrome P450 2C19 (Homo sapiens) (UniProt P33261); assay: Cytochrome P450 Family 2 Subfamily C Member 19 (CYP2C19) small molecule antagonists: luciferase reporter qHTS assay (AID 1671197); also: nearly all actives have a fitted effect of over 65% in size; also: potency is read from the fitted curve at half-maximal effect
Sequence of Cytochrome P450 2C19 (Homo sapiens) (P33261 whole entry, looked up): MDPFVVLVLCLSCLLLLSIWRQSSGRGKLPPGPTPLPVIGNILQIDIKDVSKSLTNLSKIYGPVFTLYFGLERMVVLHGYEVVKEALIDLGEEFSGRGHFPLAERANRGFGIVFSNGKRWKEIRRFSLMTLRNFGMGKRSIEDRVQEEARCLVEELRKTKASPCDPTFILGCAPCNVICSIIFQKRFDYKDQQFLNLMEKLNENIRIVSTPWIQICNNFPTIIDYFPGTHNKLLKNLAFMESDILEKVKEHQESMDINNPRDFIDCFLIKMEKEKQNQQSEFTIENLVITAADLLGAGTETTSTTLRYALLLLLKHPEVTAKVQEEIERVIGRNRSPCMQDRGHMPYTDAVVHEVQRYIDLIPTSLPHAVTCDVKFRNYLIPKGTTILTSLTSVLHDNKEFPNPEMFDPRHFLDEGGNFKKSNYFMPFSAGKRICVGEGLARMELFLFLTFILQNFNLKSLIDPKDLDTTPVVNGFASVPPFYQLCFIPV
How it was run: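 Quantitative high-throughput screen of the Tox21 library using CYP2C19 with proluciferin substrate. Reaction: NADPH regeneration, 37C, 1 h, after 10 min compound preincubation at room temperature. Readout: luminescence.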

[9] = target: Cytochrome P450 1A2 (Homo sapiens) (UniProt P05177); assay: Cytochrome P450 Family 1 Subfamily A Member 2 (CYP1A2) small molecule antagonists: luciferase reporter qHTS assay (AID 1671199); also: nearly all actives have a fitted effect of over 50% in size; also: potency is read from the fitted curve at half-maximal effect
Sequence of Cytochrome P450 1A2 (Homo sapiens) (P05177 whole entry, looked up): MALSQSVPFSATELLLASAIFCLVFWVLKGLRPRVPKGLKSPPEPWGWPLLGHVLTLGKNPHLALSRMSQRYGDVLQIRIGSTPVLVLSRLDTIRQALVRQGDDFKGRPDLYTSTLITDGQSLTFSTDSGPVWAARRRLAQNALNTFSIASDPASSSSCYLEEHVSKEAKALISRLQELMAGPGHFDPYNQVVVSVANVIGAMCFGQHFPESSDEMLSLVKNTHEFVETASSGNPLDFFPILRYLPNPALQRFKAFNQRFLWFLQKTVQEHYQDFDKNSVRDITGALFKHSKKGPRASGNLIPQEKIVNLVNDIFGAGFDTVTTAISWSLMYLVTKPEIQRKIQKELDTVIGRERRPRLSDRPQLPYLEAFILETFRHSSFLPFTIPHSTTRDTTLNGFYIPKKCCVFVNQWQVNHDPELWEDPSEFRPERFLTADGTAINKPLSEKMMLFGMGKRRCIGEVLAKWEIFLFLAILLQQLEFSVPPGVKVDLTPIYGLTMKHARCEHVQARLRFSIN
How it was run: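 Steps: enzyme-substrate mix dispensed; test compounds and furafylline control pinned in; 10 min room temperature; NADPH regeneration solution added, 1 h; reaction stopped with luciferin detection reagent; luminescence read after 20 min.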

[10] = target: Voltage-gated inwardly rectifying potassium channel KCNH2 (Homo sapiens) (UniProt Q12809); assay: Human Ether-a-go-go-Related Gene (hERG) channel small molecule antagonists: fluorescence cell-based qHTS assay (AID 1671200); also: nearly all actives have a fitted effect of over 50% in size; also: potency is read from the fitted curve at half-maximal effect
Sequence of Voltage-gated inwardly rectifying potassium channel KCNH2 (Homo sapiens) (Q12809 whole entry, looked up): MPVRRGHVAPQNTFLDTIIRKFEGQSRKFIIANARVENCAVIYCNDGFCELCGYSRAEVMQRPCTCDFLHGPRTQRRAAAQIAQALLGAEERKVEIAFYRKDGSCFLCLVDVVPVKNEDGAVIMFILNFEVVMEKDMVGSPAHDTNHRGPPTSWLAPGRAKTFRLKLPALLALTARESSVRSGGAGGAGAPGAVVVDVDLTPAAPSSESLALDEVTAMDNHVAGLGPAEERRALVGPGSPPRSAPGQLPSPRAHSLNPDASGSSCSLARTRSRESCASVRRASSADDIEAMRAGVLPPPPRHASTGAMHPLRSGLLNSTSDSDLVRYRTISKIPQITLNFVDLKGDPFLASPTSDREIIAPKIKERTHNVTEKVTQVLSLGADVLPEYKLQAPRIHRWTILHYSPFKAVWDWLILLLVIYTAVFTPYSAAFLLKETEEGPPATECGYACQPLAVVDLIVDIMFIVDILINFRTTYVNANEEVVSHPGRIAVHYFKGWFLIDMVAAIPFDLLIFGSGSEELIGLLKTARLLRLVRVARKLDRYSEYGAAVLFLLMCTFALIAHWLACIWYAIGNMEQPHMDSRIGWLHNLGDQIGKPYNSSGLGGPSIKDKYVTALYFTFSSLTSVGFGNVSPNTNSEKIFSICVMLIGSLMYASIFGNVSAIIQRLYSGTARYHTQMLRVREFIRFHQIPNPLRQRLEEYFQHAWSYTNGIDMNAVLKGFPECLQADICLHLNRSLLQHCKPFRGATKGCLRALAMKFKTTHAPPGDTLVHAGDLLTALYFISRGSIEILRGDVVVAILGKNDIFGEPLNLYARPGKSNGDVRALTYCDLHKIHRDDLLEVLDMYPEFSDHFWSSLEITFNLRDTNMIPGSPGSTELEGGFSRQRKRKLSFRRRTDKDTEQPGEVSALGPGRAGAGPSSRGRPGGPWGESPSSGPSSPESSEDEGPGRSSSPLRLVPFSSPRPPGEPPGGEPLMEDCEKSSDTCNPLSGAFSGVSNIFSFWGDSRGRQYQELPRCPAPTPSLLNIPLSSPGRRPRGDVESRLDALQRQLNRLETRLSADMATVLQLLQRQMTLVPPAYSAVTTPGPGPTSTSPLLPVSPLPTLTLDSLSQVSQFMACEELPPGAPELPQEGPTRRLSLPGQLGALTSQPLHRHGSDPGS
How it was run: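 Measured: Tl+ flux via fluorescence (480/540 nm) in hERG-expressing U2OS cells after 1 h dye loading at room temperature.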

[11] = target: Acetylcholinesterase (Homo sapiens) (UniProt P22303); assay: Acetylcholinesterase (AChE) small molecule antagonists: fluorescence cell-based qHTS assay (AID 1347398; calls by dose curve; also: nearly all actives have a fitted effect of over 50% in size); details: Potency: AChE activity
How it was run: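 Cells (SH-SY5Y) attached overnight, were dosed with compound or DMSO vehicle for 30 min at 37 C, and then incubated 40 min at room temperature with acetylthiocholine and Thiolite Green; green fluorescence indexed AChE activity.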

[12] = target: Cytochrome P450 2D6 (Homo sapiens) (UniProt P10635); assay: Cytochrome P450 Family 2 Subfamily D Member 6 (CYP2D6) small molecule antagonists: luciferase reporter qHTS assay (AID 1671196); also: nearly all actives have a fitted effect of over 50% in size; also: potency is read from the fitted curve at half-maximal effect
Sequence of Cytochrome P450 2D6 (Homo sapiens) (P10635 whole entry, looked up): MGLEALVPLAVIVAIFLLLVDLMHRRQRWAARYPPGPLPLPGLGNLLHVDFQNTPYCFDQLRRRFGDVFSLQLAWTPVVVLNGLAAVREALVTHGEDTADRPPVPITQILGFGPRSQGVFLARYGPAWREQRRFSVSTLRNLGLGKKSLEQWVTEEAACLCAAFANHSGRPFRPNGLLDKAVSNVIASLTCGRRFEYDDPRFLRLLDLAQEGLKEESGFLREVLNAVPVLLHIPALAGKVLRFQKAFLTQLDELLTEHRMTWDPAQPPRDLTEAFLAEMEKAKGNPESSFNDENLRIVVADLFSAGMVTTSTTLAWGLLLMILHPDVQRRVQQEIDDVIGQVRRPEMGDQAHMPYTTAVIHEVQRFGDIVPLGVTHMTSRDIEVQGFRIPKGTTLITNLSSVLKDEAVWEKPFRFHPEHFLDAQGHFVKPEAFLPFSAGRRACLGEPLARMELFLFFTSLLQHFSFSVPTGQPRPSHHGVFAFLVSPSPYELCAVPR
How it was run: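 Test chemicals meet CYP2D6 plus proluciferin substrate (10 min, RT); NADPH regenerating solution then drives turnover for 1 h. Detection reagent halts the reaction; luminescence measured after 20 min.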

[13] = target: Cytochrome P450 2C9 (Homo sapiens) (UniProt P11712); assay: Cytochrome P450 Family 2 Subfamily C Member 9 (CYP2C9) small molecule antagonists: luciferase reporter qHTS assay (AID 1671198); also: nearly all actives have a fitted effect of over 50% in size; also: potency is read from the fitted curve at half-maximal effect
Sequence of Cytochrome P450 2C9 (Homo sapiens) (P11712 whole entry, looked up): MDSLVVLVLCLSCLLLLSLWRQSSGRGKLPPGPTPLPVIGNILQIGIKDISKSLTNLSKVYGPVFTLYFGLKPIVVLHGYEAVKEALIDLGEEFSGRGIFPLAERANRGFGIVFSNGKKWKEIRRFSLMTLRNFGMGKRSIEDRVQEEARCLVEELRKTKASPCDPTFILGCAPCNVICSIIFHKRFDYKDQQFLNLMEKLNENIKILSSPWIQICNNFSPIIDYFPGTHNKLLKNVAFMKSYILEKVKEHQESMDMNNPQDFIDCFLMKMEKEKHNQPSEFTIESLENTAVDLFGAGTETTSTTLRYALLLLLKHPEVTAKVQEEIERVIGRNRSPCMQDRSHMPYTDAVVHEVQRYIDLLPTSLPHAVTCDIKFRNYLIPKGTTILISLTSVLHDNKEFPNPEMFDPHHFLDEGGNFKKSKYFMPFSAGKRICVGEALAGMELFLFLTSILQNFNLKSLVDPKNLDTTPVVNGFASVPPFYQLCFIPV
How it was run: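 P450-Glo proluciferin substrate with CYP2C9 enzyme; 10 min RT preincubation, then NADPH regeneration 1 h at 37C; luciferin detection reagent 20 min RT, luminescence in relative luminescence units.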

[14] = target: Nuclear receptor subfamily 1 group I member 2 (Homo sapiens) (UniProt O75469); assay: Human pregnane X receptor (PXR) small molecule agonists, qHTS assay (AID 1346982); also: nearly all actives have a fitted effect of over 35% in size; also: potency is read from the fitted curve at half-maximal effect
Sequence of Nuclear receptor subfamily 1 group I member 2 (Homo sapiens) (O75469 whole entry, looked up): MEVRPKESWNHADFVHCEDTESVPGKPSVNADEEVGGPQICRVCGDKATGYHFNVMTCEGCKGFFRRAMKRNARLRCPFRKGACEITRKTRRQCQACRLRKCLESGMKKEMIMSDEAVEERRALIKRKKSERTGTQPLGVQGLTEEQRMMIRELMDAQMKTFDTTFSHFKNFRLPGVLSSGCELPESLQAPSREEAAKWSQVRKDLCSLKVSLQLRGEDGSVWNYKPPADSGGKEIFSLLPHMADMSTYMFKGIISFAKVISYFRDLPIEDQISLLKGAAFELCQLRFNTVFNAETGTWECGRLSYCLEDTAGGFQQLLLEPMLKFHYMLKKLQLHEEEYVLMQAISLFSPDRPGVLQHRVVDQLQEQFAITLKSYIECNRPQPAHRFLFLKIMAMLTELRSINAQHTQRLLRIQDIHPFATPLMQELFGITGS
How it was run: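 Reporter HepG2 cells expressing PXR-Luc are cultured in charcoal-stripped FBS (5%), treated with compounds for 24 hr at 37 C, and assayed by ONE-Glo luminescence after 30 min at room temperature.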

[15] = target: Nuclear receptor subfamily 1 group I member 2 (Rattus norvegicus) (UniProt Q9R1A7); assay: Rat pregnane X receptor (rPXR) activation by small molecules, qHTS assay (AID 1346983); details: rPXR luciferase reporter cells, One-Glo luminescence, 24 h; max activation: stronger effect = higher value; also: nearly all actives have a fitted effect of over 20% in size
How it was run: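 Cell-based rPXR activation assay: rPXR cells, 2,000 per well, rested 5hr at 37 C, then exposed to compounds in DMSO for 24 hr at 37 C. Luciferase activity read by One-Glo luminescence after 30 min at room temperature.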

[16] = target: Nuclear receptor subfamily 1 group I member 2 (Homo sapiens) (UniProt O75469); assay: CYP3A4 induction through human pregnane X receptor (PXR) by small molecules, qHTS assay (AID 1346984); also: nearly all actives have a fitted effect of over 40% in size
How it was run: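 Induction measured in HepG2-based DPX-2 cells co-expressing human PXR and a CYP3A4 promoter-driven luciferase. After a 24-hour compound exposure, cells received CYP3A4 luciferin substrate at 3uM final for 3 hours, and light output was then recorded.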

[17] = target: Nuclear receptor subfamily 1 group I member 2 (Homo sapiens) (UniProt O75469); assay: Human pregnane X receptor (PXR) activation by small molecules, qHTS assay (AID 1346985); also: nearly all actives have a fitted effect of over 40% in size
How it was run: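 DPX-2 cells (HepG2 co-transfected with a PXR response element and a CYP3A4-promoter luciferase construct) were seeded at 2,000 per well, rested 5 hr at 37C, then exposed to DMSO-dissolved compounds for 24 hr. Activation was read as luciferase luminescence.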

[18] = target: Cytochrome P450 3A4 (Homo sapiens) (UniProt P08684); assay: Cytochrome P450 Family 3 Subfamily A Member 4 (CYP3A4) small molecule antagonists: luciferase reporter qHTS assay (AID 1671201); also: nearly all actives have a fitted effect of over 50% in size; also: potency is read from the fitted curve at half-maximal effect
Sequence of Cytochrome P450 3A4 (Homo sapiens) (P08684 whole entry, looked up): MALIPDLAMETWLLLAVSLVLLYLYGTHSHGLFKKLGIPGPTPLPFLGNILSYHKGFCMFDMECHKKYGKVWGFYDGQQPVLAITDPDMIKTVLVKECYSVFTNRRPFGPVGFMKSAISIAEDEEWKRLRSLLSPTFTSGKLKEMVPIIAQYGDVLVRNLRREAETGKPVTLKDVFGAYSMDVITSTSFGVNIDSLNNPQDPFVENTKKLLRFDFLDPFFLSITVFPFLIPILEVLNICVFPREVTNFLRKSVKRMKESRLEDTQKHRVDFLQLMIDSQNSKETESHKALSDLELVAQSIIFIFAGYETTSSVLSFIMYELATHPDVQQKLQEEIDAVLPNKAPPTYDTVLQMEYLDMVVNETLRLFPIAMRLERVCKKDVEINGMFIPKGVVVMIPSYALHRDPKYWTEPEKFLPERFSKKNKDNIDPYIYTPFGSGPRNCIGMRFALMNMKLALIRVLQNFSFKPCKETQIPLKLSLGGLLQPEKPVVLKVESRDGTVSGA
How it was run: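 Setup: enzyme-substrate mix, compound pin transfer, 10 min RT. Reaction: NADPH regeneration solution, 1 h RT. Readout: detection reagent stops turnover, luminescence measured after 20 min, expressed in relative luminescence units.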

[19] = Caspase-3/7 induction in CHO-K1 cells by small molecules, qHTS cell viability counter screen (AID 1346979); also: nearly all actives have a fitted effect of over 35% in size; also: potency is read from the fitted curve at half-maximal effect
How it was run: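 To flag cytotoxic compounds, treated CHO-K1 wild-type cells were given CellTiter-Fluor at 16hr and read fluorescently after 1hr at 37C; the caspase-3/7 luminescence was measured in these same wells.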

| SMILES | Potency [1] | Potency [2] | Potency [3] | Potency [4] | Potency [5] | Potency [6] | Potency [7] | Potency [8] | Potency [9] | Potency [10] | Potency [11] | Potency [12] | Potency [13] | Potency [14] | max activation [15] [%] | Potency [16] | Potency [17] | Potency [18] | Potency [19] |
| --- | --- | --- | --- | --- | --- | --- | --- | --- | --- | --- | --- | --- | --- | --- | --- | --- | --- | --- | --- |
| CC(C)CC#N | inactive | inactive | inactive | inactive | inactive | inactive | inactive | 32.5 µM (active) | inactive | inactive | – | – | – | – | – | – | – | – | – |
| N#CC(O)c1ccccc1 (configuration not stated) | inactive | inactive | inactive | – | inactive | inactive | inactive | inactive | – | inactive | inactive | 35.5 µM (active) | inactive | – | – | – | – | – | – |
| C#C[C@]1(O)C=C[C@H]2[C@@H]3CCC4=CC(=O)CC[C@@H]4[C@H]3CC[C@@]21CC | inactive | inactive | inactive | inactive | inactive | inactive | inactive | – | inactive | inactive | – | – | 4.9 µM (active) | 29.8 µM (active) | -1.56 | inactive | inactive | – | – |
| COC(=O)COc1ccc(Cl)cc1Cl | inactive | inactive | inactive | inactive | inactive | inactive | inactive | – | – | inactive | inactive | inactive | inactive | inactive | – | – | – | inactive | – |
| CC(CCc1ccccc1)NC(C)C(O)c1ccc(O)cc1 (configuration not stated) | – | inactive | inactive | inactive | inactive | inactive | inactive | 9.77 µM (active) | 15.5 µM (active) | 4.77 µM (active) | inactive | 0.436 µM (active) | inactive | inactive | – | – | – | – | inactive |
| O=C(CCCN1CCC(n2c(=O)[nH]c3ccccc32)CC1)c1ccc(F)cc1 | – | inactive | inactive | inactive | inactive | inactive | inactive | inactive | inactive | 1.51 µM (active) | inactive | 8.71 µM (active) | – | 13.3 µM (active) | -1.58 | inactive | inactive | – | inactive |
| N#CC(CCc1ccc(Cl)cc1)(Cn1cncn1)c1ccccc1 (configuration not stated) | 61.1 µM (active) | – | inactive | 48.6 µM (active) | inactive | inactive | inactive | 0.2 µM (active) | 31.7 µM (active) | 21.9 µM (active) | inactive | – | 2.24 µM (active) | 19.3 µM (active) | – | – | – | 63.3 nM (active) | 43.3 µM (active) |
